The supplement of paper PMC6089552
The campaign covered roughly 3,200 compounds. About 300 (9.4%) showed activity. This excerpt belongs to a sample that is enriched for actives.

System: A673/TR/shEF
Test: cell viability (LOESS-normalised, relative to median of negative controls) (log2 ratio); higher = more viable cells (less compound effect), active = hit call of the paper (over 3 MAD below the median)
Settings: treatment time: 72 h
Summary of the method: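 A673/TR/shEF Ewing sarcoma cells (1,500 per well, 384-well plates) were grown with or without doxycycline to induce EWS-FLI1 shRNA knockdown, starting 24 h before compounds. Library compounds at two or more concentrations, with DMSO controls, were added for three days. Cell viability was read by CellTiter-Glo luminescence on an Envision reader, then LOESS-corrected per plate, divided by the median of negative controls and log2-transformed. Hits were wells at least three median absolute deviations from the median of all screened wells.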

[1] = 0.25 µM, library screen: screen1, EWS-FLI1 expression: high (no doxycycline)
[2] = 0.25 µM, library screen: screen1, EWS-FLI1 expression: low (doxycycline-induced shRNA knockdown)
[3] = 2.5 µM, library screen: screen1, EWS-FLI1 expression: high (no doxycycline)
[4] = 2.5 µM, library screen: screen1, EWS-FLI1 expression: low (doxycycline-induced shRNA knockdown)
[5] = 0.103 µM, library screen: screen3, EWS-FLI1 expression: high (no doxycycline)
[6] = 0.103 µM, library screen: screen3, EWS-FLI1 expression: low (doxycycline-induced shRNA knockdown)
[7] = 0.308 µM, library screen: screen3, EWS-FLI1 expression: high (no doxycycline)
[8] = 0.308 µM, library screen: screen3, EWS-FLI1 expression: low (doxycycline-induced shRNA knockdown)
[9] = 0.926 µM, library screen: screen3, EWS-FLI1 expression: high (no doxycycline)
[10] = 0.926 µM, library screen: screen3, EWS-FLI1 expression: low (doxycycline-induced shRNA knockdown)
[11] = 2.8 µM, library screen: screen3, EWS-FLI1 expression: high (no doxycycline)
[12] = 2.8 µM, library screen: screen3, EWS-FLI1 expression: low (doxycycline-induced shRNA knockdown)
[13] = 8.3 µM, library screen: screen3, EWS-FLI1 expression: high (no doxycycline)
[14] = 8.3 µM, library screen: screen3, EWS-FLI1 expression: low (doxycycline-induced shRNA knockdown)
[15] = 25 µM, library screen: screen3, EWS-FLI1 expression: high (no doxycycline)
[16] = 25 µM, library screen: screen3, EWS-FLI1 expression: low (doxycycline-induced shRNA knockdown)
[17] = 0.25 µM, library screen: screen2, EWS-FLI1 expression: high (no doxycycline)
[18] = 0.25 µM, library screen: screen2, EWS-FLI1 expression: low (doxycycline-induced shRNA knockdown)
[19] = 2.5 µM, library screen: screen2, EWS-FLI1 expression: high (no doxycycline)
[20] = 2.5 µM, library screen: screen2, EWS-FLI1 expression: low (doxycycline-induced shRNA knockdown)
[21] = 0.025 µM, library screen: screen2, EWS-FLI1 expression: high (no doxycycline)
[22] = 0.025 µM, library screen: screen2, EWS-FLI1 expression: low (doxycycline-induced shRNA knockdown)
[23] = 25 µM, library screen: screen2, EWS-FLI1 expression: high (no doxycycline)
[24] = 25 µM, library screen: screen2, EWS-FLI1 expression: low (doxycycline-induced shRNA knockdown)

Measured: cell viability (log2)

CSc1nnc(-c2ccccc2)c(-c2ccccc2)n1
inactive: [1] 0.103 | [2] 0.00324 | [3] 0.0984 | [4] 0.0395

COc1cc(OC)c2c(c1)O[C@H](c1cc(OC)c(OC)c(OC)c1)[C@H](OC(=O)c1cc(OC)c(OC)c(OC)c1)C2
inactive: [1] 0.0414 | [2] 0.0159 | [3] 0.0705 | [4] -0.00627

CC1OC(OC2C(O)COC(OC3C(C)OC(OC4C(OC(=O)C56CCC(C)(C)CC5C5=CCC7C8(C)CCC(OC9OC(CO)C(O)C(O)C9O)C(C)(C)C8CCC7(C)C5(C)CC6O)OCC(O)C4O)C(O)C3O)C2O)C(O)C(O)C1O (stereo not given)
inactive: [1] 0.0486 | [2] 0.0258 | [3] 0.0372 | [4] 0.223

COC(=O)c1c(C)c2c(c(C)c1OC)OC(=O)c1c(C)c(Cl)c(OC)c(Cl)c1O2
inactive: [1] 0.0616 | [2] 0.043 | [3] 0.0828 | [4] 0.0347

CCCCCOC(=O)Nc1nc(=O)n([C@@H]2O[C@H](C)[C@@H](O)[C@H]2O)cc1F
inactive: [5] 0.057 | [6] 0.111 | [7] 0.147 | [8] 0.143 | [9] 0.154 | [10] 0.121 | [11] 0.179 | [12] 0.14 | [13] 0.166 | [14] 0.0924 | [15] 0.195 | [16] 0.124

O=c1[nH]c(=O)n([C@H]2C[C@H](O)[C@@H](CO)O2)cc1Br
inactive: [17] 0.238 | [18] 0.0517 | [19] 0.037 | [20] 0.0646

O=c1[nH]c(=O)n([C@H]2C[C@H](O)[C@@H](CO)O2)cc1/C=C/Br
inactive: [17] 0.184 | [18] 0.138 | [19] 0.072 | [20] 0.108

Cc1cn([C@@H]2C[C@@H](O)[C@H](CO)O2)c(=O)[nH]c1=O
inactive: [5] 0.207 | [6] 0.0457 | [7] 0.0611 | [8] 0.118 | [9] 0.128 | [10] 0.0817 | [11] 0.203 | [12] 0.115 | [13] 0.177 | [14] 0.101 | [15] 0.139 | [16] 0.167

O=c1[nH]c(=O)n([C@H]2C[C@H](O)[C@@H](CO)O2)cc1C(F)(F)F
inactive: [5] 0.105 | [6] 0.105 | [1] -0.0346 | [2] 0.0988 | [7] 0.134 | [8] 0.147 | [9] 0.108 | [10] 0.0588 | [3] 0.0509 | [4] 0.029 | [11] 0.0746 | [12] 0.0921 | [13] 0.0584 | [14] 0.048 | [16] 0.124
active: [15] -0.362

C[C@H]1O[C@@H](n2cc(F)c(=O)[nH]c2=O)[C@H](O)[C@@H]1O
active: [1] -0.21 | [3] -1.24 | [19] -0.257 | [23] -2.97 | [24] -0.654
inactive: [21] 0.0333 | [22] 0.0231 | [2] 0.08 | [17] -0.00269 | [18] 0.0834 | [4] -0.0424 | [20] 0.0331

Cc1cn([C@H]2C[C@H](N=[N+]=[N-])[C@@H](CO)O2)c(=O)[nH]c1=O
inactive: [21] 0.0606 | [22] 0.0603 | [2] -0.108 | [17] 0.183 | [18] 0.0909 | [19] 0.12 | [20] 0.103 | [23] 0.0992 | [24] 0.0558
active: [1] -0.142 | [3] -1.07 | [4] -0.798

Cc1cn([C@H]2C=C[C@@H](CO)O2)c(=O)[nH]c1=O
inactive: [5] -0.00295 | [6] 0.0515 | [17] 0.197 | [18] 0.032 | [7] -0.0178 | [8] 0.0223 | [9] 0.0714 | [10] 0.0163 | [19] 0.101 | [20] 0.0899 | [11] 0.0507 | [12] 0.0197 | [13] 0.102 | [14] 0.0821 | [15] 0.0208 | [16] 0.0668

CCc1cn([C@H]2C[C@H](O)[C@@H](CO)O2)c(=O)[nH]c1=O
inactive: [21] 0.0952 | [22] 0.0914 | [1] 0.152 | [2] 0.0662 | [17] 0.0236 | [18] 0.0662 | [3] 0.079 | [4] 0.152 | [19] 0.176 | [20] 0.0177 | [23] -0.0289 | [24] 0.0946

O=c1[nH]c(=O)n([C@H]2C[C@H](O)[C@@H](CO)O2)cc1F
inactive: [21] 0.0911 | [22] 0.0185 | [5] 0.0528 | [6] 0.0374 | [2] 0.23 | [18] 0.103 | [8] 0.079 | [10] 0.0595 | [4] 0.156 | [20] 0.138 | [12] 0.0813 | [14] 0.0595 | [24] -0.0409 | [16] 0.0541
active: [1] -1.07 | [17] -0.231 | [7] -0.266 | [9] -0.534 | [3] -1.48 | [19] -0.805 | [11] -0.621 | [13] -0.85 | [23] -0.944 | [15] -1.03
